# Data as given in PubChem BioAssay AID1376 (SRMLSC, 2008).
# Out of some 220,000 compounds screened, about 530 (0.24%) were called active. This is one part of a sample in which actives are shown more often than they occur. Results with a measured potency or affinity are listed apart. A number with no mark means an inactive call. Rule as the data show it: active = inhibition above about 13%; inconclusive = no clear call, values can overlap the other calls; inactive = below that.
# Target: Bifunctional protein GlmU (Mycobacterium tuberculosis (strain ATCC 25618 / H37Rv)) (UniProt P9WMN3)
# Assay: inhibition of mycobacterial GlmU enzyme – biochemical, glucosamine-1-phosphate acetyltransferase (AID 1376);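 also: 0% = complete reaction with vehicle and 100% = reaction without substrate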
# Conditions: M. tuberculosis GlmU acetyltransferase enzyme assay; active compounds read high;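 tested at 30 µM in the primary screen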
# Chain of Bifunctional protein GlmU (Mycobacterium tuberculosis (strain ATCC 25618 / H37Rv)) (P9WMN3 whole entry, looked up): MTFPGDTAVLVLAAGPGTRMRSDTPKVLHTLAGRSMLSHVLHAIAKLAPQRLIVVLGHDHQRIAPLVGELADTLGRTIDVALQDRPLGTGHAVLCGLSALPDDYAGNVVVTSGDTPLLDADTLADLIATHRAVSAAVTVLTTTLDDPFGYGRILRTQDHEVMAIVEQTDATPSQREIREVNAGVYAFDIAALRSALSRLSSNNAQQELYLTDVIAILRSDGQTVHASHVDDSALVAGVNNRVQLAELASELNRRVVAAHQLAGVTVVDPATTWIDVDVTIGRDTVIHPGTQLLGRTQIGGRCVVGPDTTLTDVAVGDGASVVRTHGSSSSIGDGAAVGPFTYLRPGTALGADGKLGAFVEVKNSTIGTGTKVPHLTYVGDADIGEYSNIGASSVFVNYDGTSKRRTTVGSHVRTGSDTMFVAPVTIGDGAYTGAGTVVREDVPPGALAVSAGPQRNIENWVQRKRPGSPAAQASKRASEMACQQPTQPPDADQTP
row,Compound,inhibition
1,CC(C)(C)c1csc(SCC(=O)Nc2ccc(Cl)cn2)n1,5.51%
2,Cc1ccc(NC(=O)CN2C(=O)N/C(=C/c3ccc(N4CCOCC4)cc3)C2=O)cc1,-5.18%
3,O=C(c1cccs1)N1CCN(c2ncccn2)CC1,-2.05%
4,Cc1ccc(NC(=O)/C(C#N)=C/c2ccc(Sc3nc(C)cc(C)n3)o2)cc1,19.7% (active)
5,Cc1ccccc1-n1c(C)cc(/C=C2/C(=N)N3C(c4ccccc4)=CSC3=NC2=O)c1C,-1.94%
6,CCOc1ccc(N2C(=O)C3C(c4ccccc4)=NN(c4ccccc4)C3C2=O)cc1 (stereo not given),4.13%
7,CCNc1oc(-c2ccc(OC)cc2)nc1S(=O)(=O)c1ccc(Br)cc1,-0.98%
8,CC1(C)CC(=O)C2=C(C1)N(CCN1CCOCC1)C1=C(C(=O)CC(C)(C)C1)C2c1ccc(Cl)c([N+](=O)[O-])c1,4.94%
9,NS(=O)(=O)c1cc(C(=O)OCC(=O)NC2CC2)ccc1Cl,0.47%
10,COc1ccc(C(C(=O)NC(C)(C)C)N(Cc2ccc(C)cc2)C(=O)CCC(=O)Nc2cc(C)on2)cc1 (stereo not given),5.39%
11,O=[N+]([O-])c1cc(Cl)cc(/C=N/Nc2nc3ccccc3s2)c1O,0.98%
12,O=C(NCc1ccccc1)c1ccc2c(=O)[nH]c3c(C(=O)NCC4CCCO4)sc(=S)n3c2c1 (stereo not given),4.19%
13,COc1ccc([N+](=O)[O-])c(S(=O)(=O)c2ccc(Cl)cc2)n1,13.8% (active)
14,Cc1ccc(Sc2cc(C(F)(F)F)nc(N(C)C)n2)cc1,-0.68%
15,NC(=O)CSc1nnc(Cn2cnc3ccccc32)o1,-3.79%
16,Oc1ccc(Cl)cc1/C=N/c1nccs1,5.12%
17,CC(=O)c1cccc(NC(=O)C2CCCN(S(=O)(=O)c3cccc4cccnc34)C2)c1 (stereo not given),13.1% (active)
18,O=C(NCCO)C(c1ccccc1)c1ccccc1,-1.82%
19,O=C(OCC1O[C@@H](OC(=O)c2cc(O)c(O)c(O)c2)[C@@H](OC(=O)c2cc(O)c(O)c(O)c2)[C@@H](OC(=O)c2cc(O)c(O)c(O)c2)[C@@H]1OC(=O)c1cc(O)c(O)c(O)c1)c1cc(O)c(O)c(O)c1 (stereo not given in full),7.78%
20,COc1ccccc1OCCCCN1CCN(C(c2ccccc2)c2ccccc2)CC1,-0.89%

row,Compound,inhibition
1,COc1ccc(NC(=O)CN2C(=O)c3cccc4cccc2c34)c(OC)c1,0.85%
2,CCOc1c(O)ccc(/C=C2\SC(=S)NC2=O)c1[N+](=O)[O-],12.8% (active)
3,COc1ccc(/C=N/NC(=O)CCN2CCCCC2c2cccnc2)cc1Cn1cc([N+](=O)[O-])cn1 (stereo not given),12.8% (active)
4,CC(=O)Nc1ccc(NS(=O)(=O)c2ccc(Cl)c(C(=O)O)c2)cc1,-0.86%
5,COc1ccc(Nc2cccc(Cl)c2)c(C(=O)O)c1,13.1% (active)
6,CSc1nc2ncc(C#N)cn2n1,-5.13%
7,COc1cc(/C=C(\C#N)C(=O)NCC2CCCO2)ccc1OCC(=O)O (stereo not given),-0.12%
8,COc1ccc(N2CCN(C(CNC(=O)C(=O)NCCCn3ccnc3)c3cccnc3)CC2)cc1 (stereo not given),4.95%
9,CC(=O)c1ccc2c(c1)C1C(Cl)C(Sc3ccccc3[N+](=O)[O-])CC1C(C(=O)O)N2 (stereo not given),13.1% (active)
10,CC1(C)Cc2cccc(OCC(=O)N3CCN(S(=O)(=O)c4ccc(F)cc4)CC3)c2O1,-1.15%
11,CCc1cc2c(SCC(=O)O)ncnc2s1,-4.14%
12,CC1=NN(c2ccccc2)C(=O)/C1=C/c1c(O)[nH]c(=S)[nH]c1=O,-4.55%
13,COc1nc(N(CC(N)=O)S(=O)(=O)c2ccccc2)nc(C)c1Cl,4.56%
14,CC1CCC/C(=N/Nc2nc3ccccc3s2)C1 (stereo not given),1.47%
15,C=CCn1c(=O)c2ccccc2n2c(SCC(N)=O)nnc12,-2.87%
16,Cc1[nH]oc(=O)c1N=Nc1ccccc1,8.43%
17,CC1CCN(CCc2nc3cc(NC(=O)Nc4ccccc4)ccc3n2C)CC1,-2.61%
18,Cc1cc(C)n(-c2nc(C)nc(NCc3ccccc3)n2)n1,-4.13%
19,CCOC(=O)C1=C(C)Nc2nc3ccccc3n2C1c1ccc(O)cc1 (stereo not given),6.95%
20,CCCCOc1ccc(Cc2n[nH]c(=S)n2N)cc1,12.8% (active)

row,Compound,inhibition
1,CC12CCC(C(=O)NNc3ccccc3)(OC1=O)C2(C)C (stereo not given),-5.23%
2,O=C(O)c1cccc(N/N=C/c2ccc(-c3ccccc3)cc2)c1,-0.74%
3,Cc1ccc(N=c2ssnc2Cl)cc1,17.6%
4,CCc1nnc(NC(=O)c2cccc(S(=O)(=O)N3CC(c4ccccc4)CC3=O)c2)s1 (stereo not given),5.84%
5,Nc1n[nH]c(C2CCCCC2)n1,-2.96%
6,Cc1cc(C(C)(C)C)oc1C(=O)N(CC(=O)NC1CCCC1)Cc1ccccc1,-0.33%
7,COCCNC(=O)C1CC2Cn3c(nc4cc(C)c(C)cc43)C2N1C (stereo not given),1.27%
8,CCCNC(=O)Cn1cnc2sc(C(=O)Nc3cc(OC)c(OC)c(OC)c3)c(C)c2c1=O,1.29%
9,CNc1c([N+](=O)[O-])cnn1-c1ccc(C)cc1,5.02%
10,O=C1NC(=O)N(c2ccc3c(c2)OCO3)C(=O)/C1=C\c1ccc(-c2ccccc2C(=O)O)o1,9.19%
11,CN(C)c1ccc(-c2nc3ccccc3n2C)cc1,3.52%
12,CC(=O)c1ccc(N2CCN(C(=S)Nc3ccccc3F)CC2)cc1,-4.01%
13,CC1=C(C#N)c2nc(N)c(C#N)c(C)c2/C1=C\c1ccc(OCC(=O)O)c(Cl)c1,4.55%
14,O=C/C(=C\Nc1ccccn1)c1nc2ccccc2o1,13.3% (active)
15,CCOc1ccccc1CN1CCC(CO)(CCOc2ccccc2)CC1,-6.84%
16,O=C(/C=C/NNC(=O)c1ccccc1)c1ccc(Br)cc1,-1.06%
17,O=C(CCN1C(=O)c2ccccc2C1=O)NC(=S)Nc1ccccc1,2.69%
18,O=C(O)COc1ccc(NC(=O)c2cccs2)cc1,-5.47%
19,CCN(CCNC(=O)Cn1cc2c(n1)CCCC2)c1ccccc1,-0.86%
20,N#CC1=C(N)N(c2ccccc2)C2=C(C(=O)CCC2)C1c1cccs1 (stereo not given),2.47%
